The target of assay [1] is Estrogen receptor (Homo sapiens) (UniProt P03372). Nature of the assay: qHTS assay for small molecule antagonists of estrogen receptor alpha signaling (AID 588513; active = well fitted curve in the direction sought with a large enough effect in the signal ratio, with a control signal flat, not every such curve was filed as active; inconclusive = small, poorly fitted or top-dose-only effect, or effect the other way, or a change in a side signal; inactive = no such curve, though single readings can be large or run the other way; the % refers to the signal ratio; also: potency is read from the fitted curve at half-maximal effect). A digest of the protocol:
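Beta-lactamase reporter, antagonist mode, HEK 293 GripTite cells; 0.5nM E2 stimulus, 18 h, 37 C; CCF4 dye 2 h RT; fluorescence. IC50 and efficacy from Hill fits, normalized to E2 and DMSO.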
(In general: In qHTS, concentration-response curves come from the screen itself.)

The target is the same in assay [2]. Nature of the assay: qHTS assay for small molecule agonists of estrogen receptor alpha signaling (AID 588514). Also: nearly all actives have a fitted effect of over 70% in size. Also: potency is read from the fitted curve at half-maximal effect.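 As to activation: 0% = vehicle only and 100% = reference agonist.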 In a few lines: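 EC50 and efficacy came from Hill fits of beta-lactamase reporter signal (CCF4 dye, 2 h at room temperature) scaled between DMSO and 20 nM 17-beta-estradiol. Agonist mode: HEK293 ER-alpha-UAS-bla cells in charcoal/dextran-stripped serum medium, 18 h compound exposure at 37 C.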

The target of assay [3] is Peroxisome proliferator-activated receptor delta (Homo sapiens) (UniProt Q03181). Nature of the assay: qHTS assay for small molecule agonists of peroxisome proliferator-activated receptor delta signaling (AID 588534).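 Also: 0% = DMSO basal wells and 100% = positive control agonist at 10 µM.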 A digest of the protocol:
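Agonist-mode beta-lactamase reporter readout (CCF4 dye, 2 h at RT) after 18 h at 37 °C exposure to a titration; Hill-equation fitting gave EC50 and maximal response.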

Assay [4] deals with Peroxisome proliferator-activated receptor gamma (Homo sapiens) (UniProt P37231). Nature of the assay: qHTS assay for small molecule antagonists of peroxisome proliferator-activated receptor gamma signaling (AID 588537; active = well fitted inhibition curve with a large enough effect in the signal ratio, with a control signal flat, not every such curve was filed as active; inconclusive = small, poorly fitted or top-dose-only effect, or effect the other way, or a change in a side signal; the % refers to the signal ratio;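 also: reporter cells co-stimulated with 50 nM rosiglitazone agonist during compound treatment; % of control where 0% means no effect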). In a few lines:
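Compounds are tested as concentration series for inhibition of rosiglitazone-driven (50 nM) reporter expression in GeneBLAzer PPAR-gamma-UAS-bla HEK293 cells. After 16 h at 37 C, CCF4 substrate is added for 2 h at room temperature and blue/green fluorescence is measured.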

In assay [5] the target is Vitamin D3 receptor (Homo sapiens) (UniProt P11473). Nature of the assay: qHTS assay for small molecule antagonists of vitamin D receptor signaling (AID 588541).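 Also: receptor activated by calcitriol during compound treatment; series mostly up to about 77 µM; % is scaled to controls: 0 for no effect and ±100 for the full control effect.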 A digest of the protocol:
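VDR-UAS-bla HEK293T cells (2000/well, 2% charcoal-stripped FBS) were treated with titrated compounds plus 1-alpha,25-dihydroxyvitamin D3 (50 nM or 3 nM final) for 16 h at 37 C. CCF4 beta-lactamase fluorescence was read; Hill fits gave IC50.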

Assay [6] addresses Thyroid hormone receptor beta (Homo sapiens) (UniProt P10828). Nature of the assay: qHTS assay for small molecule agonists of thyroid hormone receptor beta signaling (AID 588545). In a few lines: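 In this cell-based screen, titrated compounds act on HEK 293 cells held in medium with 2% charcoal/dextran FBS, NEAA and pyruvate for 18 hrs at 37 C. Responses are expressed relative to T3 (10 nM) as 100% and basal DMSO as 0%.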

Assay [7] in a line: qHTS assay for small molecule antagonists of retinoid X receptor alpha signaling (AID 588546; active = well fitted inhibition curve with a large enough effect in the signal ratio, with a control signal flat, not every such curve was filed as active; inconclusive = small, poorly fitted or top-dose-only effect, or effect the other way, or a change in a side signal; inactive = no such curve, though single readings can be large or run the other way; the % refers to the signal ratio;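 also: cells stimulated with 9-cis-retinoic acid as agonist; % is scaled to controls: 0 for no effect and ±100 for the full control effect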). The following applies: HEK293T RXRa-UAS-bla, beta-lactamase ratio, antagonist mode; measured here: W530 green channel, cytotoxicity proxy. In a few lines:
(§1)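 Beta-lactamase reporter inhibition, read as CCF4 fluorescence ratio (ex 405, em 460/530 nm) after 2 h at RT. HEK293T UAS-bla cells, 2500/well, were stimulated with 9-cis-RA at 500 or 100 nM final alongside test compound for 18 h at 37 C.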

Assay [8] concerns the target Retinoic acid receptor RXR-alpha (Homo sapiens) (UniProt P19793). Described as above. To be noted: HEK293T RXRa-UAS-bla, beta-lactamase ratio, antagonist mode. A digest of the protocol:
as §1

Assay [9] can be described thus: qHTS assay for small molecule activators of the p53 signaling pathway (AID 651743; active = well fitted activation curve with a large enough effect in the signal ratio, not every such curve was filed as active; inconclusive = small, poorly fitted or top-dose-only effect, or a change in a side signal; the % refers to the signal ratio; also: potency is read from the fitted curve at half-maximal effect; as to activation: series mostly up to about 92 µM; % of control where 0% means no effect). The following applies: HCT-116 p53RE-bla, beta-lactamase FRET ratio, 16 h; activation: stronger effect = higher value. A digest of the protocol:
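Agonist-mode quantitative HTS in HCT-116 cells carrying a p53-response-element beta-lactamase reporter; 16 h compound treatment at 37 C, then FRET substrate loading for 2 h at room temperature and fluorescence read.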

Assay [10] in a line: qHTS assay for environmental chemicals that activate the Aryl hydrocarbon Receptor (AhR) signaling pathway (AID 651777; active = well fitted curve in the direction sought with a large enough effect; inconclusive = small, poorly fitted or top-dose-only effect, or another doubt; inactive = no such curve, though single readings can be large; an effect the other way counts as inactive or inconclusive; also: % of control where 0% means no effect; nearly all actives have a fitted effect of over 15% in size). The following applies: 1A2-DRE human hepatoma cells, luciferase, 24 h; activation: stronger effect = higher value. In a few lines: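 Quantitative HTS in stably transfected human liver-derived cells whose luciferase gene sits downstream of the CYP1A2 promoter and dioxin response element. After 24 hr exposure at 37 C, One-Glo luminescence was measured.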

The target of assay [11] is Peroxisome proliferator-activated receptor alpha (Homo sapiens) (UniProt Q07869). The assay is described as follows: qHTS assay for small molecule agonists of the peroxisome proliferator-activated receptor alpha (PPARalpha) signaling pathway (AID 651778; active = well fitted curve in the direction sought with a large enough effect; inconclusive = small, poorly fitted or top-dose-only effect, or another doubt; inactive = no such curve, though single readings can be large; an effect the other way counts as inactive or inconclusive; also: % of control where 0% means no effect). The following applies: PathHunter PPARalpha complementation, chemiluminescence, 6 h; max response: stronger effect = higher value. A digest of the protocol: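 Cells plated at 2,000/well and held overnight at 37 C, 5% CO2, then compound added by pin tool for 6 hr; after PathHunter detection reagent and 60 min at room temperature, chemiluminescence from enzyme complementation was read.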

The nature of assay [12]: qHTS assay for small molecule agonists of the antioxidant response element (ARE) signaling pathway measured by Nrf2-dependant transcriptional activity - cell viability counter screen (AID 720653; active = well fitted curve in the direction sought with a large enough effect in the repeat runs; inconclusive = weak or mixed curves; inactive = no such curve, though single readings can be large; an effect the other way counts as inactive or inconclusive; also: % is scaled to controls: 0 for no effect and ±100 for the full control effect). To be noted: ARE-bla HepG2 viability, CellTiter-Glo ATP luminescence, 16 h; max response: stronger effect = lower value. A digest of the protocol: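 ARE-bla HepG2 cells (2,000/well) rested 5 hrs at 37C/5% CO2, then exposed to compounds in DMSO for 16 hrs. Viability was read in the same wells as intracellular ATP by luminescence, 30 min at room temperature after reagent addition.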

Assay [13] can be described thus: qHTS assay for cell viability of HEK293 cells (AID 743288; active = well fitted curve in the direction sought with a large enough effect; inconclusive = small, poorly fitted or top-dose-only effect, or another doubt; inactive = no such curve, though single readings can be large; an effect the other way counts as inactive or inconclusive; also: % is scaled to controls: 0 for no effect and ±100 for the full control effect; nearly all actives have a fitted effect of over 50% in size). To be noted: ATP luminescence (CellTiter-Glo), 18 h; max response: stronger effect = lower value. In a few lines: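 ATP luminescence (CellTiter-Glo) reports metabolically competent cell number after parental HEK293 cells, 2,000/well, were treated with DMSO-dissolved compounds for 18 h at 37 C; reagent incubation 30 min, room temperature.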

A short description of assay [14]: qHTS assay for cell viability of the p53RE-bla HCT-116 cell line (AID 743292; active = well fitted curve in the direction sought with a large enough effect; inconclusive = small, poorly fitted or top-dose-only effect, or another doubt; inactive = no such curve, though single readings can be large; an effect the other way counts as inactive or inconclusive; also: % is scaled to controls: 0 for no effect and ±100 for the full control effect; nearly all actives have a fitted effect of over 55% in size). A digest of the protocol: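 Viability of compound-treated p53RE-bla HCT-116 cells is taken from ATP-dependent luciferase luminescence. Treatment lasts 16 h at 37 C after a 5 h settling period; detection follows 30 min at room temperature.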
For assay [15], the target named is Vitamin D3 receptor (Homo sapiens) (UniProt P11473). The assay is described as follows: qHTS assay for small molecule agonists of vitamin D receptor signaling (AID 588543).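 Also: 0% = DMSO basal and 100% = reference agonist control.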 A digest of the protocol:
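β-lactamase reporter, VDR-UAS-bla HEK293T, agonist mode. Cells plated 5 h at 37 °C, compound titration 16 h at 37 °C, CCF4 dye 2 h RT, ratio 460/530 nm. Hill fit → EC50, efficacy vs 50 nM 1α,25-(OH)2D3.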

Assay [16] addresses Retinoic acid receptor RXR-alpha (Homo sapiens) (UniProt P19793). Nature of the assay: qHTS assay for small molecule agonists of retinoid X receptor alpha signaling (AID 588544).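 Also: 0% = DMSO basal wells and 100% = reference agonist.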
The nature of assay [17]: qHTS assay for small molecule agonists of the antioxidant response element (ARE) signaling pathway measured by Nrf2-dependant transcriptional activity (AID 720636; active = well fitted curve in the direction sought with a large enough effect in the repeat runs; inconclusive = weak or mixed curves; inactive = no such curve, though single readings can be large; an effect the other way counts as inactive or inconclusive; also: potency is read from the fitted curve at half-maximal effect; as to activation: % of control where 0% means no effect). In a few lines: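 Quantitative HTS format in HepG2 cells stably expressing an ARE-luciferase reporter; 16 hr compound treatment at 37 C, luciferase signal detected with ONE-Glo.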
Assay [18] has as its target Nuclear receptor subfamily 1 group I member 2 (Rattus norvegicus) (UniProt Q9R1A7). The assay is described as follows: qHTS assay for small molecule activators of the rat pregnane X receptor (rPXR) signaling pathway (AID 651751; call rule not given here; also: 0% is about no effect). To be noted: rPXR reporter cells, luciferase (One-Glo), 24 h.
The target of assay [19] is Peroxisome proliferator-activated receptor gamma (Homo sapiens) (UniProt P37231). The assay is described as follows: qHTS assay for small molecule agonists of peroxisome proliferator-activated receptor gamma signaling (AID 588536; active = well fitted curve in the direction sought with a large enough effect in the signal ratio, with a control signal flat, not every such curve was filed as active; inconclusive = small, poorly fitted or top-dose-only effect, or effect the other way, or a change in a side signal; inactive = no such curve, though single readings can be large or run the other way; the % refers to the signal ratio;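 also: 0% = DMSO basal wells and 100% = rosiglitazone at 2 µM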). In a few lines:
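This is an agonist-mode beta-lactamase reporter assay in HEK293 PPAR-gamma-UAS-bla cells with 1% charcoal/dextran FBS. Compound titrations ran 16 h at 37 C before CCF4 detection. EC50 and efficacy are Hill fits scaled to 2 uM rosiglitazone (100%) and DMSO basal.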

Assay [20] concerns the target Thyroid hormone receptor beta (Homo sapiens) (UniProt P10828). The assay is described as follows: qHTS assay for small molecule antagonists of thyroid hormone receptor beta signaling (AID 588547; active = well fitted inhibition curve with a large enough effect in the signal ratio, with a control signal flat, not every such curve was filed as active; inconclusive = small, poorly fitted or top-dose-only effect, or effect the other way, or a change in a side signal; the % refers to the signal ratio;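 also: cells stimulated with 0.4 nM T3 agonist during compound exposure; series mostly up to about 77 µM; % is scaled to controls: 0 for no effect and ±100 for the full control effect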). To be noted: TR-UAS-bla HEK293, beta-lactamase ratio, antagonist mode, 18 h. In a few lines: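 TR-UAS-bla GripTite HEK293 cells in 2% charcoal/dextran FBS medium were preincubated 4 h at 37 C, given compound (0.59 nM to 92 uM) plus 0.4 nM T3 (final) for 18 h, then CCF4 for 2 h at RT; Hill fit gave IC50.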

The structures appear in SMILES notation. “And” between values parts separate entries of the source, which are not always exact repeats. Equal entries are not always repeated. More than one record can exist for a structure, and the calls need not agree. The source made the active and inactive calls. Unless noted, calls follow the shape of the full dose curve.

Peroxisome proliferator-activated receptor delta (Homo sapiens), sequence (Q03181 whole entry, looked up): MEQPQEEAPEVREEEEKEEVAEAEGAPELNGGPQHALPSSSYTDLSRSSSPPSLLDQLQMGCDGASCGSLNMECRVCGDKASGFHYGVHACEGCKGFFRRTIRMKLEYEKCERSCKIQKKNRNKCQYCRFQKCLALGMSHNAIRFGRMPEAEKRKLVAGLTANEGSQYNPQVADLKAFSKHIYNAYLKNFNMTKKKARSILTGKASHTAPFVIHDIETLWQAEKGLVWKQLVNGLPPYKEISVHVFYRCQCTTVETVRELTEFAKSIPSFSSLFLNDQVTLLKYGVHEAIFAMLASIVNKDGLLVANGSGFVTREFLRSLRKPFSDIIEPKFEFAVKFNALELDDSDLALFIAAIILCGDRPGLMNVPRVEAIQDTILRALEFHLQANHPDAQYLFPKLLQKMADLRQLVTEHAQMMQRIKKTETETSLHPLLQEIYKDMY
Vitamin D3 receptor (Homo sapiens), sequence (P11473 whole entry, looked up): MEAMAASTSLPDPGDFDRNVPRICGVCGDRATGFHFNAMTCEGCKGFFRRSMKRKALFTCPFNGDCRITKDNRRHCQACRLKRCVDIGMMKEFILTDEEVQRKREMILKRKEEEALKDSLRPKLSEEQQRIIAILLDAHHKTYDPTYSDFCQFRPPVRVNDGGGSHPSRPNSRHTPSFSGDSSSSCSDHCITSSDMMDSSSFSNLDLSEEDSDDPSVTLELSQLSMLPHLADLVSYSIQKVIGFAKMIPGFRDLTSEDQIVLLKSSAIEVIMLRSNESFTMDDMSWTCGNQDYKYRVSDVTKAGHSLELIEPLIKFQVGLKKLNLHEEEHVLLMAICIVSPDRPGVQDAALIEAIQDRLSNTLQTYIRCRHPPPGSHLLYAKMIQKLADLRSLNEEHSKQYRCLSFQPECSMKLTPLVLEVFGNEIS
Estrogen receptor (Homo sapiens), sequence (P03372 whole entry, looked up): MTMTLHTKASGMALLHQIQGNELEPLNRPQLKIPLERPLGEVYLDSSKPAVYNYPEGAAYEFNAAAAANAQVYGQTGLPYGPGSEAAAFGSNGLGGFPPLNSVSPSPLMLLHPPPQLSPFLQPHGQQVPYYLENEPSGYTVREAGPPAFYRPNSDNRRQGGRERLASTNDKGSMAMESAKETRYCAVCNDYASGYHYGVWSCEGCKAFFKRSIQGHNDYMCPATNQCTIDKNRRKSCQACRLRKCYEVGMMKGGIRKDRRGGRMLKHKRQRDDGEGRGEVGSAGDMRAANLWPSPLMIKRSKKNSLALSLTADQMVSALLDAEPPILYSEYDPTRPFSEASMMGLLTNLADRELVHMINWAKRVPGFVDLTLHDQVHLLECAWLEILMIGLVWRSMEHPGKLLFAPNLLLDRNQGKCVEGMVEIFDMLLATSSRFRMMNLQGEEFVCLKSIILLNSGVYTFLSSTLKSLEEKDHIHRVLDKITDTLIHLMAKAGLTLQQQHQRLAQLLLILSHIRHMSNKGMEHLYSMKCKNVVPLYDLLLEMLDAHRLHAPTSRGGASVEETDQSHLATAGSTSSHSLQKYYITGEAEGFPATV
Thyroid hormone receptor beta (Homo sapiens), sequence (P10828 whole entry, looked up): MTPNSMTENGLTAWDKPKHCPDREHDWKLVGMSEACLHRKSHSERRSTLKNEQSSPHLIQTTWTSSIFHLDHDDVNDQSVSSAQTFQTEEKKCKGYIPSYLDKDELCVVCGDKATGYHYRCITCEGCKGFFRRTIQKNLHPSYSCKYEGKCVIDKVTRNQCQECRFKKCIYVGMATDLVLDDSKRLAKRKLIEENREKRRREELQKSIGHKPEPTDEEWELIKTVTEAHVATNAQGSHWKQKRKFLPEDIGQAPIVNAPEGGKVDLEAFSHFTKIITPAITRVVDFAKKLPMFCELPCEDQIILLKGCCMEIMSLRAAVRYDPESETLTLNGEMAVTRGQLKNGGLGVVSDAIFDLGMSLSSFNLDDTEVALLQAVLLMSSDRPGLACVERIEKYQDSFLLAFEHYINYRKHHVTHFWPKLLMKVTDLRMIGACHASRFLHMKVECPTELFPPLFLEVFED
Peroxisome proliferator-activated receptor alpha (Homo sapiens), sequence (Q07869 whole entry, looked up): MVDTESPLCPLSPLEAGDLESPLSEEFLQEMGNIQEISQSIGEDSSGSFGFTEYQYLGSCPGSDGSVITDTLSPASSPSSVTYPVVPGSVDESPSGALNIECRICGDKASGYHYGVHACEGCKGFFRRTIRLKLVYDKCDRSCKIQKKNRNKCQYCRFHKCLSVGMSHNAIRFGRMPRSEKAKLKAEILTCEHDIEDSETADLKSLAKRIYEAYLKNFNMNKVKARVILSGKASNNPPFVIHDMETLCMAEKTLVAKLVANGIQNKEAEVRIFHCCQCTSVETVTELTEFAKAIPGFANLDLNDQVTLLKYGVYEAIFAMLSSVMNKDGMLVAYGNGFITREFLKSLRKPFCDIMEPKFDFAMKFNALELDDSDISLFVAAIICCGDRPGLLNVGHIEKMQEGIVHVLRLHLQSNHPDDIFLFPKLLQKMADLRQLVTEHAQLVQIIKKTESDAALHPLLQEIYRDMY
Retinoic acid receptor RXR-alpha (Homo sapiens), sequence (P19793 whole entry, looked up): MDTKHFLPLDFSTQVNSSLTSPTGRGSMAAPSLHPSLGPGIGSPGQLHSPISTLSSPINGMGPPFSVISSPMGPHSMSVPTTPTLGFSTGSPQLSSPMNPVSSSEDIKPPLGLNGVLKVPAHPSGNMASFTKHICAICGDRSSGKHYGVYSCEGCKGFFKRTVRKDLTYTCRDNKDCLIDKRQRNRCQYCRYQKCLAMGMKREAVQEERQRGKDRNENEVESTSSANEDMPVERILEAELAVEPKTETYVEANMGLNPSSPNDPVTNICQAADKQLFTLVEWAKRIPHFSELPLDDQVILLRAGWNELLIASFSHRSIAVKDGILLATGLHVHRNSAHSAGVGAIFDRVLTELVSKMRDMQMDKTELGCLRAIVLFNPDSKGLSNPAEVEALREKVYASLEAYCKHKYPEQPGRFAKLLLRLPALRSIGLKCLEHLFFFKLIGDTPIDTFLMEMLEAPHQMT
Peroxisome proliferator-activated receptor gamma (Homo sapiens), sequence (P37231 whole entry, looked up): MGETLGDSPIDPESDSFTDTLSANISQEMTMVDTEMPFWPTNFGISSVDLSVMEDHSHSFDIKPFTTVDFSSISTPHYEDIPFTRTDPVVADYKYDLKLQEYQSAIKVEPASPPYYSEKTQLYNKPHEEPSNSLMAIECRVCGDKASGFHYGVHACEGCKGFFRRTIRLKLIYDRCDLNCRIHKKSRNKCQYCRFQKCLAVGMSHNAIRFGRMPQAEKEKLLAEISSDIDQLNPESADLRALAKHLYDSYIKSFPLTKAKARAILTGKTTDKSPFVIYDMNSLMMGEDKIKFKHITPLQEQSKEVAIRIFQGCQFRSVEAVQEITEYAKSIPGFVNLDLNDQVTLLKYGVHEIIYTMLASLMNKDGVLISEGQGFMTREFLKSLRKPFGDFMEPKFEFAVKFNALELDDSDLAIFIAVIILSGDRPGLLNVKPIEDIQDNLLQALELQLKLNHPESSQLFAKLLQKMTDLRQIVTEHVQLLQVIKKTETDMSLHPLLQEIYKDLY
Nuclear receptor subfamily 1 group I member 2 (Rattus norvegicus), sequence (Q9R1A7 whole entry, looked up): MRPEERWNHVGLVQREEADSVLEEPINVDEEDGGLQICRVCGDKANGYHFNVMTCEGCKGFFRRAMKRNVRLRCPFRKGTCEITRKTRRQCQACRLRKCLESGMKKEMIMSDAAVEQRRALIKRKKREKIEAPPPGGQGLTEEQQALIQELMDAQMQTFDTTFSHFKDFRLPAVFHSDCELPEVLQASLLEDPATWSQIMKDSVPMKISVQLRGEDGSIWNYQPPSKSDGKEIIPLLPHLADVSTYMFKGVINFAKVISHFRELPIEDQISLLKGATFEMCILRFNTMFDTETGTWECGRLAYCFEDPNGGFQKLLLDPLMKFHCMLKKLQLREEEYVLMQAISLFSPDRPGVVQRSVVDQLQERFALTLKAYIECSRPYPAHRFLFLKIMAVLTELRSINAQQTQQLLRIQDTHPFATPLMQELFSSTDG

In the case of `CC1CCCCC1NC(=O)Nc1ccccc1` (stereo not given), the Potency entry in assay [1], in [2], in assay [4], in assay [5], in [6] and in assay [14] was “inactive” in each case. For the same compound, the compound was called inactive in assay [3]. Also, the max response is -4.7% in [7]; -9.04% (inactive) in [8]; -0.607% (inactive) in assay [11]; -4.51% (inactive) in assay [12]; -11.4% (inactive) in [13]. Also, the activation was 0.836% (inactive) in assay [9] and 6.72% (inactive) in assay [10].
For the compound `CC(Oc1cc(Cl)c(Cl)cc1Cl)C(=O)O` (stereo not given), the Potency entry in assay [1], in assay [2], in assay [4], in [5], in assay [16] and in assay [17] was “inactive” in each case. The Potency result in assay [14] was “inactive”. In addition, the result in assay [3] and in [15] was inactive. Moreover, the max response in assay [7] was -19.8%; in assay [8] it was 1.54% (inactive); in assay [11], -0.109% (inactive); in assay [12], 15.3% (inactive); in [18], 2.63% (inactive). Also, the activation in assay [10] was 2.71% (inactive).
As to `O=P(O)(O)CCCl`, the Potency result in assay [1], in assay [2], in assay [19], in assay [4], in [5] and in [17] was “inactive” each time. Further, the Potency entry in assay [14] was “inactive”. The call in assay [3] and in [15] was inactive. Also, the max response was -6.38% in assay [7]; 5.61% (inactive) in assay [8]; 0.775% (inactive) and -1.46% (inactive) in assay [11]; -26.8% (inactive) and 3.51% (inactive) in [12]; -9.79% (inactive) and -10.1% (inactive) in [13]; -9.16% (inactive) and -4.17% (inactive) in [18]. Moreover, the activity change % (negative = inhibition) in [20] is 22.1% (inactive) and 18.2% (inactive). Besides, the activation in assay [9] is -3.48% (inactive) and 2.67% (inactive); in assay [10], -0.0383% (inactive) and -0.0843% (inactive).
As to `COP(=S)(OC)Oc1nc(Cl)c(Cl)cc1Cl`, the Potency entry in [1], in assay [2], in assay [6], in [17] and in assay [14] was “inactive” throughout. Besides, the max response in assay [7] was 2.88%; in assay [8], 15.1% (inactive); in assay [11], -0.488% (inactive); in assay [12], -2.62% (inactive); in [13], -14.5% (inactive); in assay [18] it was -1.85% (inactive). Moreover, the results for the activation in assay [9] and in assay [10] were 10.9% (inactive) and 0.0215% (inactive), respectively.
As for `Clc1ccc([C@]2(Cn3cncn3)C[C@@H](Br)CO2)c(Cl)c1`, the Potency entry in assay [1], in assay [2], in assay [19], in assay [5], in assay [6] and in [17] was “inactive” each time. In assay [14], the Potency result is “inactive”. Besides, the compound was called inactive in assay [3] and in assay [15]. The max response in assay [7] was -15.6% and -7.06%; in [8] it was -12.9% (inactive) and -9.53% (inactive); in assay [11], -0.572% (inactive) and -0.644% (inactive); in assay [12] it was -16.1% (inactive) and 0.925% (inactive). Also, the activity change % (negative = inhibition) in assay [20] is -4.77% (inactive) and -5.66% (inactive). The activation in assay [9] was -0.258% (inactive) and -3.95% (inactive); in [10], 3.17% (inactive) and 2.53% (inactive).
Take `O=Nc1ccc(Nc2ccccc2)cc1`: the Potency in assay [1] was 12.6 µM [inconclusive] (active); in [2] it was 5.01 µM (active); in assay [9] it was 50.1 µM (active); in assay [17], 21.7 µM (active). The compound was classed as inactive in assay [3] and in assay [15]. Besides, in [4], the Potency result was “inactive”. Moreover, the activation in assay [9] was 19.9% (inactive); in assay [10], 6.01% (inactive).

The values above are taken from PubChem BioAssay (NCATS).
